This is a sample that favours compounds with a hit; in the whole collection about 7.5% have one here.
Rab9 prom act: activators of Rab9 promoter | Huh7 Rab9 promoter-luciferase reporter, luminescence, 24 h | Potency, µM (top dose mostly 9.22 µM), for inactives: at the top dose activation, negative = inhibition, actives largely listed as activators | 320,000 tested, 2.8% active; also: % of control where 0% means no effect; nearly all actives have a fitted effect of over 60% in size
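Luciferase signal after 10 min detection reagent at ambient indicates Rab9 promoter upregulation; stably transfected Huh7 cells were treated 24 h with compound in DMSO at 37 °C, 5% CO2.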
FLuc modulator: firefly luciferase modulation, counter-screen for miR-21 project | purified FLuc, Km substrates, luminescence inhibition | Potency, µM (titrated, usually from 57.5 µM), for the others: at the top dose activity change, negative = inhibition, usual class: inhibitors | 360,000 tested, 6.9% active;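 also: plate controls were vehicle for no effect and reference inhibitor for full effect; nearly all actives have a fitted effect of over 55% in size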
Target sequence (P08659 whole entry, looked up): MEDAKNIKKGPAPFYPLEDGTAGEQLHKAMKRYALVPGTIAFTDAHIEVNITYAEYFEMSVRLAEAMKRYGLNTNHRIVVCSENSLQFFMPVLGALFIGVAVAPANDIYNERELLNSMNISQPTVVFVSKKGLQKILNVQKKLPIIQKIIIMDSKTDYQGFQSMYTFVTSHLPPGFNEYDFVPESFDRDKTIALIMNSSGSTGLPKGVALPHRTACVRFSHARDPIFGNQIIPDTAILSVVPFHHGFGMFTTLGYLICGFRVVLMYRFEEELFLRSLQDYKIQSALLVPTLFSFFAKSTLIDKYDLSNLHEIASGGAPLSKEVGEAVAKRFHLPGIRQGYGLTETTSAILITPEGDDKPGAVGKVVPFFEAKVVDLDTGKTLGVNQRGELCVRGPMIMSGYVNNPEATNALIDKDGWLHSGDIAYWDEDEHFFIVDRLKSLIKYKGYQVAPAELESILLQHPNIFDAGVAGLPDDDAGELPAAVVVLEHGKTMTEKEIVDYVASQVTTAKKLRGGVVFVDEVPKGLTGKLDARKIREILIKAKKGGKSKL
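Biochemical qHTS of compounds, final roughly 60 µM downward over six points, against 10 nM purified firefly luciferase using Km concentrations of substrates (10 uM D-luciferin, 10 uM ATP) in Tris acetate pH 7.5 buffer; luminescence output.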
NPC1 promoter act: activators of NPC1 promoter | Huh7 NPC1 promoter luciferase reporter, 24 h | Potency, µM (highest dose often 9.22 µM), inactives show at the highest dose activation, most hits filed as activators | 320,000 tested, 2.4% active | AID 485313; also: % of control where 0% means no effect; nearly all actives have a fitted effect of over 60% in size
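Stably transfected Huh7 (NPC1 promoter→luciferase), 1500 cells/well in Opti-MEM + 10% FBS, 2 h settle, then compound 24 h at 37 °C. Luminescence after 10 min with Amplite reagent.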
SMN2 splice up: enhancers of SMN2 splice variant expression; HEK293 SMN2-luciferase splicing reporter, luminescence, 30-36 h; Potency, µM (top dose mostly 46.1 µM), for the others: top-dose activity change, positive = activation, actives largely listed as activators; AID 1458; 210,000 tested, 2.8% active; also: % of control where 0% means no effect; nearly all actives have a fitted effect of over 55% in size
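HEK293 cells carry an SMN2 minigene-luciferase reporter in which exon 7 inclusion puts luciferase in frame. Cells were seeded at 2000 cells/well, attached for 10-12 hours, then exposed to compounds for 30-36 hours at 37C before ONE-Glo luminescence.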
Luc counter: blocks Kinase-Glo luciferase, a counter-screen artifact; Q27757; Kinase-Glo luciferase, ATP luminescence, 8 min; Potency, µM (highest dose often 38.3 µM), for the others: top-dose activity change, negative = inhibition, most hits filed as inhibitors; 200,000 tested, 0.28% active; AID 1379; also: % is scaled to controls: 0 for no effect and ±100 for the full control effect; nearly all actives have a fitted effect of over 60% in size
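Light output from Kinase-Glo luciferase with luciferin and 10 uM ATP in 50 mM imidazole pH 7.2, KCl, MgCl2, Tween 20, BSA; compound pin-delivered, 8-min ambient incubation, then luminescence read.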
ELG1 genotoxic: inducers of genotoxicity in HEK293T ELG1-luciferase cells; HEK293T ELG1-luciferase reporter, luminescence, 16 h; Potency, µM (titrated, usually from 46 µM), inactives show at the top dose activity change, positive = activation, usual class: activators; 330,000 tested, 1.3% active; also: % of control where 0% means no effect; nearly all actives have a fitted effect of over 60% in size
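Reporter readout depends on ELG1 protein level, which increases with genetic stress. After 16 hr compound exposure at 37 °C, luciferase activity was quantified using ONE-Glo.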
* hit, by the source's call; ? = inconclusive; . = not tested or not shown; [ ] = remark or other dose. Calls follow the shape of the dose curve; as a rule, active = well fitted curve in the direction sought with a large enough effect; inconclusive = small, poorly fitted or top-dose-only effect, or another doubt; inactive = no such curve, though single readings can be large; an effect the other way counts as inactive or inconclusive. Potency is read from the fitted curve at half-maximal effect.

SMILES	Rab9 prom act	FLuc modulator	NPC1 promoter act	SMN2 splice up	Luc counter	ELG1 genotoxic
CCOC(=O)C1CCCN(C(=O)c2ccc(NC(=O)c3nsc4ccccc34)cc2)C1 (configuration not stated)	.	12µM*	.	.	.	.
COc1ccc(CC(=O)NC2CC(=O)N(c3ccc4c(c3)OCCO4)C2)cc1 (configuration not stated)	.	-5%	.	.	.	.
O=C(NC(=S)Nc1ccccc1Br)c1ccc2c(c1)OCO2	11%	9.5µM*	?	.	.	?
Cc1c(C(=O)O)cnc2cc(-c3ccc(Cl)cc3)nn12	?	9.5µM*	?	11µM*	-4%	?
COc1ccc(C(=O)Nc2cccc(C(=O)N3CCCC3)c2)cc1	22%	15µM*	?	?	-1%	?
O=C(NNC(=O)c1cc(-c2ccncc2)nc2ccccc12)c1ccccc1F	1%	24µM*	2%	.	.	0%
CC1CC(C)(C)Nc2ccc(N=O)cc21 (configuration not stated)	18%	-11%	-8%	-102%	-4%	12%
CC1=C(C(=O)OC2CCCC2)C(c2c(Cl)cccc2Cl)CC(=O)N1 (configuration not stated)	.	-15%	.	-10%	.	.
O=S(=O)(O)c1cc(O)c2c(O)c(N=Nc3cc(Cl)ccc3O)c(S(=O)(=O)O)cc2c1	-10%	21µM*	-7%	.	.	-4%
O=c1cc(CSc2nnc(Nc3ccccc3)s2)nc2sccn12	-5%	-10%	7%	?	-4%	-13%
COc1cccc(CNC(=O)Cn2c(=O)cc(C(F)(F)F)c3c(C)nn(C)c32)c1OC	.	0%	.	.	.	.
O=C(/C=C/Sc1ccccc1)c1ccccc1	13%	0.43µM*	2%	15%	-16%	?
COc1ccc(-c2noc(-c3cccnc3)n2)cc1OC	3.5µM*	15µM*	?	?	-12%	?
Cc1nc2ccccc2c2oc(C(=O)N3CCC(C)CC3)cc12	14%	?	13%	.	.	0%
CC(C)NC(=S)N/N=C/c1sc(N2CCCCC2)nc1-c1cccs1	13%	3µM*	-4%	-15%	-4%	9%
Cn1cc(S(=O)(=O)Nc2ccc3c(c2)OCCO3)cn1	12%	?	-4%	.	.	?
Cc1ccc(/C=N/NC(=O)c2c[nH]c3ccccc23)o1	27%	24µM*	22%	-4%	-4%	3%
O=C(N/N=C/C(Br)=C/c1ccccc1)c1n[nH]c2c1CCC2	0%	2.7µM*	?	10µM*	11%	?
Cc1ccc(C(=O)Nc2nnc(S(=O)(=O)N(C)Cc3ccc(Cl)cc3)s2)cc1	.	-18%	.	.	.	.
CCCCCSc1nnc(-c2ccc(Br)cc2)o1	.	12µM*	.	0%	.	.
COc1ccc(C(=O)Nn2c(SCc3ccc([N+](=O)[O-])cc3)nc3ccccc3c2=O)cc1	4µM*	12µM*	2.5µM*	-8%	-18%	?
CCOc1cccc2sc(N3CCN(C(=O)C(C)(C)C)CC3)nc12	.	-4%	.	.	.	.
CCOC(=O)c1c(C)c(-c2ccccc2)n(CC(=O)NC2CCCCC2)c1C	.	-2%	.	5%	.	.
CCN(Cc1ccccc1)S(=O)(=O)c1ccc(N2CCCCS2(=O)=O)cc1	.	-17%	.	.	.	.
CCOc1ccccc1CNC(=O)CN1C(=O)c2cccnc2Oc2ccc(C)cc21	.	-11%	.	.	.	.
SMILES	Rab9 prom act	FLuc modulator	NPC1 promoter act	SMN2 splice up	Luc counter	ELG1 genotoxic
CCOC(=O)c1ccc(NC(=O)C2CCCN(c3ccc(Sc4ccc(C)cc4)nn3)C2)cc1 (configuration not stated)	.	-19%	.	15%	.	.
O=[N+]([O-])c1cc(/C=N/O)ccc1Oc1cccc(Cl)c1	-12%	-13%	-8%	-6%	-5%	14%
COC(=O)c1sc(-c2cccs2)cc1N	27%	12µM*	?	.	.	?
O=C(NCC1CCCO1)c1cc(-c2ccc(F)cc2)no1 (configuration not stated)	3.2µM*	?	23%	.	.	?
Cc1nc(-c2cccc(F)c2)sc1CCNC(=O)Cc1ccc(F)cc1	.	-16%	.	.	.	.
Cc1ccc(CC(=O)NC2CCSC2=O)cc1 (configuration not stated)	-11%	-2%	1%	.	-2%	1%
CCn1c(CNC(=O)c2ccc(F)cc2)cc2ccccc21	29%	-1%	23%	.	.	5%
Cc1oc2ncnc(N3CCCCC3)c2c1C(=O)NCC1CCN(Cc2ccccc2F)CC1	.	-1%	.	.	.	.
Cc1nc(NC(=S)NC(=O)c2ccccc2)sc1C	3.2µM*	?	4µM*	.	.	?
CC(=O)c1ccc(NC(=O)CSc2nnc3ccc(-c4ccc(F)cc4)nn23)cc1	.	-1%	.	.	.	.
O=C(Nc1ccc(O)c(C(=O)O)c1)c1ccc2c(c1)C(=O)N(CC1CCCO1)C2=O (configuration not stated)	-1%	9.5µM*	-5%	-10%	-1%	0%
Clc1cccc(-c2ccc(C=Nc3ccc(N4CCOCC4)cc3)o2)c1Cl	0%	3.4µM*	1%	.	-13%	1%
CCOC(=O)c1cccc(Nc2ccc3cc(S(=O)(=O)N4CCCCC4)ccc3n2)c1	.	-1%	.	.	.	.
O=C(NCc1ccccc1)c1cc(-c2ccncc2)nc2ccccc12	5%	-18%	0%	.	.	-8%
CCC(=O)Nc1nnc(SCC(=O)Nc2cccc(Cl)c2)s1	-3%	-17%	-4%	.	.	-5%
CCn1c(=O)c2c(n3c(=S)[nH]nc13)-c1ccccc1CC21CCCCC1	2%	15µM*	-5%	-18%	2%	5%
COC(=O)c1ccc(C(NC(=O)OCc2ccccc2)/C(=C/[C@@H](C)C(=O)NCc2ccccc2)c2cccnc2)cc1 (some centres not stated)	.	.	.	7%	-3%	.
Cc1cccc(C(=O)Nc2sc3c(c2C#N)CCCCC3)c1	1.3µM*	0.95µM*	0.5µM*	2µM*	-8%	?
O=C(N/N=C/c1cccs1)c1n[nH]c2c1CCC2	?	3.4µM*	?	5µM*	?	?
COc1ccc(Nc2cc(C)c3ccccc3n2)cc1	?	13µM*	28%	?	3%	?
O=C1C(Cl)=C(NCC2CCCO2)C(=O)N1CCc1ccccc1 (configuration not stated)	?	15µM*	?	13µM*	0%	?
COc1ccc(-c2cc3c(=O)n(CC(=O)Nc4cc(C)ccc4C)ccn3n2)cc1	.	3%	.	.	.	.
COc1ccc(/C=C2\SC(=S)N(CC(=O)NCCO)C2=O)cc1	3%	9.5µM*	-3%	-13%	0%	14%
CCc1ccc(C(=O)COC(=O)c2ccc(-c3nnc(-c4ccccc4)o3)cc2)cc1	0.56µM*	-4%	0.89µM*	7.9µM*	-2%	?
CCC1CN(C(=O)N2CCC(C(=O)N3CCN(c4cc(C)ccc4C)CC3)CC2)c2ccccc2O1 (configuration not stated)	.	1.9µM*	.	.	.	.
CC1=C(C(N)=O)C(c2ccc(F)cc2)n2nc(-c3ccc(N(C)C)cc3)nc2N1 (configuration not stated)	.	?	.	1%	.	.

Source: PubChem BioAssay (National Center for Advancing Translational Sciences (NCATS))
